± gives the standard deviation of the averaged measurements. Over roughly 33,000 sequences, “E-score (rank enrichment, -0.5 to 0.5)” has its median near -0.0028; the highest 2% begin near 0.23. This is one part of a sample in which the highest values are shown more often than they occur.
tested on: 2Sb-muMax20 (muMax20 with two 1,3-bis(methyl)benzene Cys staples, A13C/A17C and Q88C/A92C, C-terminal Lys); assay: PBM 8-mer E-score (E-score (rank enrichment, -0.5 to 0.5)); higher = stronger preferential binding
Procedure: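 Protein binding microarray (universal PBM chip covering all 10-mers in fixed probe flanks) with chemically synthesized human Max(13-93) bHLH-LZ analogs (not full-length Max) bearing noncanonical residues (hArg, Tha, Aib, Nle at 65) and aromatic Cys staples. Read-out per 8-mer (and its reverse complement): E-score (rank-based enrichment, -0.5 to 0.5) and Z-score of median probe intensity.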

In order of rising “PBM 8-mer E-score” value:
1. GGATGGCC  -0.241 ± 0.023
2. AGCCGCGG  -0.23908 ± 0.00016
3. CGTAGGAC  -0.224 ± 0.05
4. GCCTGAGC  -0.218 ± 0.037
5. GAATGCTA  -0.216 ± 0.036
6. GGACAGAC  -0.211 ± 0.04
7. CCAGGTGA  -0.197 ± 0.057
8. AGGTCAGG  -0.187 ± 0.011
9. GGCCCGCC  -0.185 ± 0.11
10. GGAACACC  -0.18 ± 0.026
11. GGGCCGGA  -0.178 ± 0.071
12. CAGCACGC  -0.176 ± 0.048
13. ACGGTCTC  -0.174 ± 0.083
14. ATCCAAGG  -0.161 ± 0.034
15. CGTGTGAA  -0.155 ± 0.051
16. CGGCACAG  -0.151 ± 0.028
17. CCACGTCC  -0.141 ± 0.039
18. GCCCAGGA  -0.14 ± 0.058
19. AAGAGGCC  -0.129 ± 0.067
20. CGGCAAAG  -0.127 ± 0.016
21. AGCGCAGA  -0.126 ± 0.074
22. CCGACAGG  -0.121 ± 0.008
23. AGCGTCGG  -0.117 ± 0.08
24. GCAGCACC  -0.116 ± 0.057
25. AACGCCGT  -0.116 ± 0.032
26. ACCGCGGT  -0.115 ± 0.037
27. AGCTGCCT  -0.1104 ± 0.00073
28. AACCGATC  -0.0993 ± 0.0093
29. CTGGGATA  -0.0992 ± 0.038
30. ATCTCGAC  -0.0985 ± 0.011
31. CTGTCTCC  -0.098 ± 0.04
32. CGCTGTTC  -0.0947 ± 0.036
33. AGATGTTG  -0.0885 ± 0.12
34. CCCTCCGC  -0.0855 ± 0.048
35. GTGCGAAC  -0.083 ± 0.0049
36. CTATTAGA  -0.0815 ± 0.044
37. CGACGTGC  -0.0806 ± 0.038
38. CGAACAAG  -0.08043 ± 0.00071
39. CGGCCCCG  -0.0779 ± 0.064
40. AGATCCAG  -0.0734 ± 0.013
41. AGTATAAC  -0.0733 ± 0.029
42. ATCGGGTG  -0.0686 ± 0.0025
43. GGCCCACA  -0.0654 ± 0.04
44. GGTTCCAC  -0.0645 ± 0.035
45. CGCTATTA  -0.0606 ± 0.018
46. CCCCCGCC  -0.0601 ± 0.073
47. AATCACAG  -0.0581 ± 0.1
48. ACGCGGTC  -0.0575 ± 0.016
49. ATTTCAGG  -0.054 ± 0.037
50. ACCACGAC  -0.0523 ± 0.04
51. CCACGTAG  -0.0491 ± 0.031
52. ACACGGGT  -0.046 ± 0.012
53. AGCCCACC  -0.043 ± 0.018
54. GACTATTA  -0.0384 ± 0.062
55. CCATCGAG  -0.0349 ± 0.043
56. AAATAGAA  -0.0324 ± 0.022
57. ACGGAACT  -0.0318 ± 0.08
58. CGCCCACG  -0.0314 ± 0.056
59. ATGCTTCC  -0.0299 ± 0.042
60. AATCACGA  -0.0273 ± 0.0012
61. AAGATCTA  -0.0269 ± 0.015
62. ACCTATTC  -0.025 ± 0.024
63. AATTTGAT  -0.0177 ± 0.068
64. CGTACAAG  -0.0151 ± 0.087
65. CGATTGAC  -0.0145 ± 0.035
66. AGCGCCCC  -0.0138 ± 0.11
67. ACGTGTAG  -0.0126 ± 0.035
68. CCTTATTC  -0.00564 ± 0.062
69. CGGTAAGA  0.00167 ± 0.075
70. GAATAGAC  0.00351 ± 0.056
71. CAATGCTA  0.00426 ± 0.07
72. AGGGAAAC  0.00477 ± 0.00053
73. CCACATCC  0.00851 ± 0.069
74. AACTTCAA  0.00863 ± 0.015
75. GGAACATA  0.0124 ± 0.063
76. CATACTCG  0.0129 ± 0.075
77. ATAGAAAC  0.0134 ± 0.036
78. CTACGTGA  0.0198 ± 0.047
79. CGACGTGA  0.0209 ± 0.0095
80. CATTAGTA  0.0235 ± 0.027
81. CTAAAGCC  0.0237 ± 0.016
82. CCGTGTTA  0.0249 ± 0.014
83. CCACGCGA  0.0259 ± 0.0059
84. GCCCCGCA  0.0269 ± 0.056
85. CCATCTTC  0.0281 ± 0.036
86. CTCCACTA  0.0307 ± 0.041
87. GCAATTGC  0.031 ± 0.021
88. CGTTCTAA  0.032 ± 0.071
89. AATAATCA  0.0347 ± 0.023
90. GCGTGTTA  0.0351 ± 0.018
91. CGGGGATA  0.0352 ± 0.012
92. ACAAATTA  0.0394 ± 0.025
93. CTATTAGC  0.0397 ± 0.078
94. ATAAGCTG  0.0487 ± 0.092
95. AAATAGGC  0.0499 ± 0.12
96. CAGTATCC  0.0515 ± 0.025
97. CGAACATC  0.0524 ± 0.0016
98. GGGGGATA  0.0584 ± 0.079
99. CAATAGGG  0.0594 ± 0.051
100. ACGTGTGA  0.0598 ± 0.014
101. AGGGAAAG  0.06 ± 0.037
102. CCACGTTC  0.0604 ± 0.011
103. GTCGAGAC  0.0609 ± 0.045
104. ACTATAAG  0.0622 ± 0.044
105. AGTGATTA  0.0652 ± 0.034
106. GGAGGTTA  0.0654 ± 0.011
107. GAAAGCAA  0.0699 ± 0.014
108. AGCCCACG  0.0705 ± 0.024
109. ACGTGAGC  0.0717 ± 0.062
110. TGATGGCA  0.0723 ± 0.063
111. ATGCTGAA  0.0724 ± 0.024
112. ATTAGGTC  0.0763 ± 0.069
113. ACTTTCGA  0.0801 ± 0.036
114. ATTGGTTC  0.0837 ± 0.026
115. CATGTAGC  0.084 ± 0.043
116. AAGATCTG  0.0847 ± 0.069
117. CCTCATTC  0.0874 ± 0.052
118. CGTATAAG  0.0878 ± 0.037
119. CGCCCCAG  0.0881 ± 0.046
120. AATTAGTC  0.0882 ± 0.024
121. ATTGATGA  0.0883 ± 0.037
122. AACATCGA  0.0919 ± 0.039
123. ATTATCCA  0.0946 ± 0.055
124. GCCTAACA  0.0954 ± 0.1
125. ATAGCGAA  0.0983 ± 0.034
126. CACACCAC  0.0993 ± 0.072
127. GCACGTTA  0.1 ± 0.012
128. ACGTGTTC  0.103 ± 0.017
129. CAGTATGA  0.103 ± 0.036
130. GGCCCCAC  0.103 ± 0.019
131. AAGCTTCT  0.104 ± 0.092
132. AGGTAGCA  0.107 ± 0.065
133. ATCTCCAA  0.107 ± 0.026
134. GTTGATGA  0.108 ± 0.0079
135. CAATAGAC  0.109 ± 0.022
136. ACCTAGTG  0.109 ± 0.023
137. CAACGTGG  0.11 ± 0.044
138. CCATGTTA  0.111 ± 0.079
139. TACTAATA  0.112 ± 0.037
140. CACTAATA  0.113 ± 0.031
141. AAATAGAG  0.114 ± 0.056
142. ACCCATCA  0.114 ± 0.044
143. AGTATTCC  0.115 ± 0.061
144. GGCTATTA  0.116 ± 0.04
145. CTCCCACA  0.119 ± 0.064
146. TAGCTTCA  0.122 ± 0.05
147. AACCCGCC  0.123 ± 0.0032
148. ATTGATGC  0.125 ± 0.018
149. ATATTAGC  0.125 ± 0.041
150. AATCACGC  0.125 ± 0.047
151. AGAACAAA  0.13 ± 0.046
152. GCTTATTA  0.1305 ± 0.0011
153. CACTATTA  0.133 ± 0.036
154. AAGTATGA  0.139 ± 0.069
155. TATTAAAA  0.142 ± 0.065
156. ACATGTTC  0.144 ± 0.088
157. ACACGCGG  0.145 ± 0.026
158. ATGGGATA  0.145 ± 0.0055
159. ACGTGTAC  0.147 ± 0.019
160. GACTTCAA  0.15 ± 0.0026
161. ACGTGTGG  0.151 ± 0.034
162. GCTCATTA  0.155 ± 0.098
163. GGATTGTA  0.156 ± 0.046
164. AATCAAAC  0.16 ± 0.021
165. GCATGTTA  0.165 ± 0.072
166. AATCACAA  0.166 ± 0.021
167. AAATAAAT  0.172 ± 0.013
168. CAAAGCAA  0.173 ± 0.058
169. AGTATAAA  0.188 ± 0.0027
170. GATAATCA  0.188 ± 0.037
171. AGTAGAAT  0.192 ± 0.0085
172. ATCCCACC  0.193 ± 0.054
173. ATGTGTTG  0.197 ± 0.039
174. GTATTAGA  0.201 ± 0.063
175. TAATGCTA  0.231 ± 0.044
176. GCCCCGCC  0.233 ± 0.12
177. CGAACATA  0.233 ± 0.037
178. TAGTATGA  0.233 ± 0.017
179. AAATAGAC  0.235 ± 0.0036
180. ACGTGTGC  0.2375 ± 0.00032
181. AAATAGAT  0.24 ± 0.044
182. AGTATAAT  0.24 ± 0.091
183. AGCCCACA  0.2403 ± 0.0014
184. ATATTAGA  0.245 ± 0.0043
185. AATCACAT  0.245 ± 0.025
186. AGCTATTA  0.251 ± 0.019
187. CCTCATTA  0.251 ± 0.052
188. AACTATTA  0.252 ± 0.069
189. ACATGTTA  0.2525 ± 0.0013
190. CGCCCCAC  0.253 ± 0.11
191. ATTGATGG  0.254 ± 0.0094
192. AAGATCTT  0.257 ± 0.052
193. ACGTGTTG  0.258 ± 0.013
194. AATCACGT  0.26 ± 0.025
195. CGAACAAA  0.261 ± 0.021
196. AACTAATA  0.263 ± 0.029
197. TATAATCA  0.263 ± 0.0093
198. AGGGAAAT  0.264 ± 0.019
199. TACTTCAA  0.265 ± 0.047
200. GGATGGCA  0.267 ± 0.059
201. ACGTGTTA  0.269 ± 0.0048
202. CTCCCACC  0.27 ± 0.025
203. AGTATAAG  0.272 ± 0.011
204. GTGGGATA  0.274 ± 0.071
205. CCTTATTA  0.28 ± 0.023
206. AATTAGTA  0.281 ± 0.031
207. AAATAGGG  0.286 ± 0.0043
208. ATATTAGG  0.287 ± 0.008
209. TAAAGCAA  0.2878 ± 0.0008
210. ACATGTTG  0.289 ± 0.023
211. AGGGGATA  0.303 ± 0.046
212. CGCCCACC  0.312 ± 0.0061
213. ACCCCGCC  0.318 ± 0.056
214. CCACGTTA  0.3181 ± 0.0019
215. CCACGCGG  0.323 ± 0.026
216. ACGTGTAT  0.35 ± 0.016
217. CCACGTGC  0.376 ± 0.054
218. CCACGTGA  0.377 ± 0.034
219. CCACGTGG  0.46 ± 0.0066

Source: the supplement of paper PMC12636033
